Results on 40 sequences are retold here after the supplement of paper PMC6555819.

The assay concerns VDR:RXRa (NR concentration 270 nM, RXRa partner concentration 90 nM). The assay can be described thus: PBM binding z-score (relative to random genomic background probes); higher = stronger binding; sequences stand for … in GC…GCGATTGACAGCGTAGAATGAAGG
The procedure:
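Protein-binding microarray (Agilent 4x180K custom design, double-stranded 60-nt probes: 5' GC cap, 34-nt variable region, 24-nt constant primer region; full probe sequence given). Purified or IVT nuclear receptor:RXRα heterodimers (3:1 NR:RXRα, mostly 270:90 nM) or homodimers were incubated for 1 h in PBS with 2% milk and no ligand, then detected with Alexa488 antibodies. Fluorescence from o1-orientation probes (~5 replicates averaged) was converted to z-scores against 500 random hg19 background probes. Variable regions are seed direct-repeat (DR0–DR5) sites, all their single-nucleotide variants and half-site ablations.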
As for GCGACTGGGTCAAAGCAGGTTACCATAAGGTTGG, the PBM binding z-score amounted to 3.06.
Sequence GCTCTGAGGACAAGGTCAGAGCTTTGTCCGTAGA registered a PBM binding z-score of 1.68.
TAGCCTAGGTCATGCCGGCCAGTATAGTGTCGGC had a PBM binding z-score of 1.95.
For TCTAGTTGGTCACGGAGGTCACGCACGACGGGTA, the PBM binding z-score turned out to be 5.99.
The result for GCATATAGCTAATACAAGGTGAAAGTCCGATTGT reads 0.231.
The value for CGTCCAAGGTCAAAGGTCAGTGAGGAGATGACGG was 6.92; that for TCTTGTAGATCAACCAGGTTAAGAAAGCCTGAGT was 1.04; that for AGAATGAGGTTATTGAGATCAGGGAATTGCGGTC was 3.35.
The value for ATCTCTAGGTAGCCAAGTTCAGTGAATGCCGAAC was 2.24.
As to TTAATGAGGTTAAAGATCAGGGAACGTGGCGTCG, the PBM binding z-score stood at 2.4.
The value for GAAACGAGGGCATTCGAGTTGATAGCATGGCGAT was 3.97; that for AGTCAAAGTTCATCTAGGTAACGTCAGATATGCT was 5.17; that for TCATATAGGTAAATGCTAGGTGCAAGTCCGATCT was 0.809.
The result for TCTATTAGTTGAAGGGTAACCGACGAGTCCGTTT reads 1.2.
The result for CCAGACAGGTGAGAAGGAAACTCAGCCTCGATTA reads -0.211; that for TCTATTAGTTGAAGGGCAACTGACGAGTCCGTTT, 0.937; that for ACTAGTTGGTTAGCTGAGGTCACACACAATTCGG, 4.03.
CCGAGTACGTTATGGGGCATTCAGGCAACGGTGA gave a PBM binding z-score of 0.216.
The result for CCAGACAGGTGAAAAGTAACTCAGTCTGGTACGC reads 0.113; that for TAGCCTAGGTCAGATTGGGCCAGTATACGCTATA, 0.524.
The value for TCTATTAGTTGAAGGGCAATCGACGAGTCCGTTT was 1.02; that for CGTCCAAAGTCAGAGAGGTCAGTGAATGCCGAGT was 4.38; that for ATCGAAAGGTCGAGATGAGTATAGAGAAAGGGAA was 2.4.
The result for ATATGTAGGTTAGCTGGGGTGATTCAGACTAGGC reads 1.01.
The sequence GCTTGTAGTTCAAGGTTAAGAAAGACTAAGCTAA displayed a PBM binding z-score of 1.46.
The value for TAGCCTAGGTCATGTGGGCCAGTATAGTGTCGGC was 2.62; that for CCTCGTTGGTCAGGAGGTCACACACCGGATATGA was 3.77.
The result for AGAATGAGGTTACCAAAGATCCGGGAAACGCTTG reads 1.16; that for AGTCAAAGTTCAGGACGAGGTATCGTAAAGCACG, 2.29.
The value for TCTTGTAGATCAATAGAGGTTAGGAAAGTGCGCT was 1.05.
CAAACTAGATCAAAGGTCAAAGTCGAGCCAACCA registered a PBM binding z-score of 4.93.
On to CCTACTGGGCCTAAAAGGTCATTGATGCCGATAA, for which the PBM binding z-score amounted to 4.38.
The value for TAGCCTAGGTCACGCGGGCCAGTATAGTGTCGGC was 3.35.
The result for TAGCCTAGGTGATGCGGGCCAGTATAGTGTCGGC reads -0.796; that for CCTTACGGGTCACTGACAGGTTACAGCATTTGGA, 3.76; that for TGAATGAGGTTAAAGATCAGGGTACGTGGCGTCG, 2.38.
The result for AACGAAAGGTCGTGAGGTGAGTATACAGAAAGGC reads 3.68.
Sequence CAGCCTAGGTCAGGGCCAGGATAGGAGGAACGTT gave a PBM binding z-score of 0.0936.
On to CCCGACAGGTGAAAGGTAACTCAGTCTGGTACGC, for which the PBM binding z-score turned out to be 0.836.
The sequence CGAACTAGATCATCCAGGACAGTGAATACATTGA showed a PBM binding z-score of 0.286.
